# Several values for one entry are separate records, joined by “and”; a condition that tells them apart may be missing. Equal values may be shown once. Records with an inconclusive call do not appear. Activity calls are given as the source filed them. The calls were made as follows, unless noted: active = hit-call score of the fitted dose curve at least 0.9, where 1 is the maximum; inconclusive = response in the unintended direction; inactive = score below 0.9.
# What was measured:
# [1] = read-out: matrix metalloproteinase-1 (MMP1), MMP1 (gene 4312); experiment: LTEA_HepaRG_MMP1: Life Technologies and Expression Analysis (LTEA) Assay for matrix metalloproteinase-1 (MMP1) using HepaRG (AID 2283658; active = hit-call score of the fitted dose curve at least 0.9, where 1 is the maximum; inactive = score below 0.9); details: mRNA level, 48 h; actives raise or lower the signal
# Summary of the method: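 In this screen, human liver HepaRG cultures receive each chemical in duplicate for 48 h (top 100 uM, 0.5% DMSO). MMP1 expression is then quantified by TaqMan qRT-PCR with ACTB/GAPDH/POLR2A normalization.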
# [2] = read-out: ABC Transporter (ABCB1), ABCB1 (gene 5243); experiment: CLD_ABCB1_6hr: CellzDirect (CLD) Gene Expression Assay for ABC Transporter (ABCB1) at 6 hours (AID 2283659);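 also: hits raise ABCB1 transcript above the DMSO vehicle baseline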
# Summary of the method: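 ABCB1 transcript measured by quantitative nuclease protection assay, chemiluminescent read-out, 6 h after dosing human hepatocyte cultures (0.2% DMSO vehicle, daily redosing). Activity fitted as increase over DMSO baseline; cytotoxicity flagged by phase-contrast morphology.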
# [3] = read-out: xenobiotic metabolism (CYP1A2), CYP1A2 (gene 1544); experiment: CLD_CYP1A2_6hr: CellzDirect (CLD) Gene Expression Assay for xenobiotic metabolism (CYP1A2) at 6 hours (AID 2283663);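 as to AC50: potency is for induction meaning a rise in mRNA above DMSO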
# Summary of the method: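 mRNA levels quantified by quantitative nuclease protection assay with chemiluminescence, 6 h after dosing human primary hepatocyte cultures (two donors) across several concentrations, vehicle 0.2% DMSO. Induction fitted upward versus DMSO; phase-contrast cytotoxicity annotated.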
# [4] = Tanguay_ZF_120hpf_TR_legacy: (Legacy) Oregon State University Tanguay Lab 120 Hour Post-fertilization zebrafish Assay for Touch Response (AID 2283667)
# Summary of the method: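 Readout is presence or absence of touch response in 120 hpf zebrafish larvae, assessed by brightfield observation after continuous static exposure at 28C. Final vehicle was 0.64% (vol/vol) DMSO.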
# [5] = tested on: Thyroperoxidase (TPO), gene 54314; experiment: CCTE_Simmons_AUR_rTPO: CCTE's Amplex UltraRed Assay for Thyroperoxidase (TPO) Inhibition, Simmons Lab (AID 2283662);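 as to AC50: potency for loss of signal meaning inhibition of peroxidase activity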
# Summary of the method: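 Endpoint is decreased Amplex UltraRed fluorescence after a 30-min, 37C reaction of rat thyroid microsomes with 300 uM H2O2. Eight test concentrations (5 nM–87.5 uM final) in 0.5% DMSO, three biological replicates each.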
# [6] = CCTE_Simmons_CellTiterGLO_HEK293T: Viability Assessment in CCTE's Assays for Thyroperoxidase (TPO) Inhibition, Simmons Lab (AID 2283665);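 as to AC50: cells exposed to compound for 24 h before readout; actives reduce ATP signal below DMSO vehicle meaning cytotoxicity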
# Summary of the method: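 Cells were seeded overnight, then exposed to an eight-point series up to 87.5 uM final for 24 hours. CellTiter-Glo reagent was added and luminescence read after 20 min, giving ATP-based viability versus DMSO.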
# [7] = read-out: sulfotransferase (SULT2A), SULT2A1 (gene 6822); experiment: CLD_SULT2A_6hr: CellzDirect (CLD) Gene Expression Assay for sulfotransferase (SULT2A) at 6 hours (AID 2283669);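 also: hits raise transcript level above the DMSO vehicle baseline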
# Summary of the method: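 Measured 6 h after dosing, SULT2A1 mRNA in human hepatocyte lysates was quantified by S1 nuclease protection with chemiluminescent detection. Increases fitted against 0.2% DMSO vehicle baseline; phase-contrast cytotoxicity recorded yes/no.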
# [8] = read-out: xenobiotic metabolism (CYP2C9), CYP2C9 (gene 1559); experiment: CLD_CYP2C9_6hr: CellzDirect (CLD) Gene Expression Assay for xenobiotic metabolism (CYP2C9) at 6 hours (AID 2283664)
# Summary of the method: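 Readout is qNPA chemiluminescence of CYP2C9 mRNA, taken 6 h after dosing of cultured human liver primary cells at several concentrations. Activity is the increase over 0.2% DMSO baseline. Morphology-based cytotoxicity flagged yes/no.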
# [9] = read-out: xenobiotic metabolism (CYP1A1), CYP1A1 (gene 1543); experiment: CLD_CYP1A1_6hr: CellzDirect (CLD) Gene Expression Assay for xenobiotic metabolism (CYP1A1) at 6 hours (AID 2283661);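 as to AC50: potency for transcript induction above DMSO vehicle baseline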
# Summary of the method: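 Read-out 6 h post-dose: qNPA chemiluminescent quantitation of transcript induction against 0.2% DMSO. Cells were cultured primary human hepatocytes from two separate donor preparations; phase-contrast morphology annotated apparent cytotoxicity.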
# [10] = read-out: alkyl and aryl transferase (GSTA2), GSTA2 (gene 2939); experiment: CLD_GSTA2_6hr: CellzDirect (CLD) Gene Expression Assay for alkyl and aryl transferase (GSTA2) at 6 hours (AID 2283666)
# Summary of the method: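 GSTA2 transcript induction at 6 h, quantified by nuclease protection (qNPA) with chemiluminescent detection, in human liver primary hepatocytes exposed to several compound concentrations with 0.2% DMSO as baseline; phase-contrast morphology annotated apparent cytotoxicity.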
smiles,measurement,setting,value
CC(C)Oc1cccc(NC(=O)c2ccccc2C(F)(F)F)c1,outcome,[1],inactive
same,outcome,[2],inactive
same,outcome,[3],inactive
same,outcome,[4],inactive
Cc1cnc(C2=NC(C)(C(C)C)C(=O)N2)c(C(=O)O)c1 (centres undefined),outcome,[2],inactive
same,outcome,[5],inactive
same,outcome,[3],inactive
same,outcome,[6],inactive
same,outcome,[4],inactive
same,outcome,[7],inactive
CCOc1nc(F)cc2nc(S(=O)(=O)Nc3c(Cl)cccc3Cl)nn12,outcome,[2],inactive
same,AC50,[5],26.5 µM (active)
same,outcome,[3],inactive
same,outcome,[8],inactive
same,outcome,[6],inactive
same,outcome,[4],inactive
same,outcome,[7],inactive
CCC(C)n1c(=O)[nH]c(C)c(Br)c1=O (centres undefined),outcome,[1],inactive
same,AC50,[3],9.68 µM (active)
same,outcome,[8],inactive
same,outcome,[4],inactive
same,outcome,[7],inactive
CCCCC(C#N)(Cn1cncn1)c1ccc(Cl)cc1 (centres undefined),outcome,[1],inactive
same,outcome,[2],inactive
same,AC50,[9],3.97 µM (active)
same,outcome,[3],inactive
same,outcome,[8],inactive
same,AC50,[4],50.7 µM (active)
same,outcome,[7],inactive
COP(=S)(OC)Oc1ccc([N+](=O)[O-])c(C)c1,outcome,[2],inactive
same,AC50,[5],5.57 µM (active)
same,AC50,[3],3.34 µM (active)
same,outcome,[6],inactive
same,outcome,[4],inactive
same,outcome,[7],inactive
CN=C=S,outcome,[1],inactive
same,outcome,[2],inactive
same,outcome,[8],inactive
same,outcome,[4],inactive
same,outcome,[7],inactive
C=CCOC(=O)C(C)(C)OC(=O)c1cc(-n2c(=O)cc(C(F)(F)F)n(C)c2=O)ccc1Cl,outcome,[2],inactive
same,outcome,[3],inactive
same,outcome,[8],inactive
same,outcome,[7],inactive
CCNP(=S)(OC)O/C(C)=C/C(=O)OC(C)C (centres undefined),outcome,[2],inactive
same,outcome,[5],inactive
same,AC50,[3],3.56 µM (active)
same,outcome,[8],inactive
same,outcome,[4],inactive
same,outcome,[7],inactive
CC(C)Nc1nc(Cl)nc(NC(C)C)n1,outcome,[2],inactive
same,AC50,[9],4.73 µM (active)
same,AC50,[3],0.163 µM (active)
same,outcome,[4],inactive
CCCN(CC)CC1COC2(CCC(C(C)(C)C)CC2)O1 (centres undefined),outcome,[2],inactive
same,outcome,[9],inactive
same,outcome,[3],inactive
same,outcome,[7],inactive
CCOc1nc(C(Cl)(Cl)Cl)ns1,outcome,[2],inactive
same,outcome,[5],inactive
same,outcome,[3],inactive
same,outcome,[8],inactive
same,AC50,[6],82.9 µM (active) and 70.4 µM (active)
same,outcome,[4],inactive
same,outcome,[7],inactive
CCOP(=S)(OCC)Oc1nc(Cl)n(C(C)C)n1,outcome,[1],inactive
same,outcome,[2],inactive
same,AC50,[9],2.55 µM (active)
same,AC50,[5],31.2 µM (active)
same,AC50,[3],2.78 µM (active)
same,outcome,[8],inactive
same,outcome,[6],inactive
same,outcome,[4],inactive
same,outcome,[7],inactive
CC(C)N1C(=O)c2ccccc2NS1(=O)=O,outcome,[2],inactive
same,outcome,[9],inactive
same,outcome,[3],inactive
same,outcome,[8],inactive
same,outcome,[4],inactive
Nc1c(Cl)c(F)nc(OCC(=O)O)c1Cl,outcome,[2],inactive
same,outcome,[3],inactive
same,outcome,[8],inactive
same,outcome,[4],inactive
OC(c1ccc(Cl)cc1)(c1ccc(Cl)cc1)C(Cl)(Cl)Cl,outcome,[2],inactive
same,AC50,[5],43.8 µM (active)
same,outcome,[3],inactive
same,outcome,[8],inactive
same,AC50,[6],6.74 µM (active)
same,outcome,[4],inactive
same,outcome,[7],inactive
COc1ccc(-c2ccccc2)cc1NNC(=O)OC(C)C,outcome,[2],inactive
same,AC50,[5],1.84 µM (active)
same,AC50,[3],0.798 µM (active)
same,outcome,[8],inactive
same,AC50,[6],42.4 µM (active)
same,outcome,[4],inactive
same,outcome,[7],inactive
COCC(C)N(C(=O)CCl)c1c(C)csc1C (centres undefined),outcome,[2],inactive
same,outcome,[3],inactive
same,outcome,[8],inactive
same,AC50,[4],26.3 µM (active)
same,outcome,[7],inactive
CC(C)N1C(=O)N(c2ccccc2)CSC1=NC(C)(C)C,outcome,[2],inactive
same,outcome,[3],inactive
same,outcome,[8],inactive
same,outcome,[4],inactive
COP(=O)(OC)O/C(C)=C/C(=O)N(C)C,outcome,[2],inactive
same,outcome,[9],inactive
same,outcome,[3],inactive
same,outcome,[8],inactive
same,outcome,[10],inactive
same,outcome,[4],inactive
same,outcome,[7],inactive
CC(C)=CC1C(C(=O)OCc2coc(Cc3ccccc3)c2)C1(C)C (centres undefined),outcome,[2],inactive
same,outcome,[9],inactive
same,AC50,[5],26.8 µM (active)
same,outcome,[8],inactive
same,AC50,[6],32.7 µM (active)
same,outcome,[4],inactive
COCC(=O)N(c1c(C)cccc1C)C(C)C(=O)OC (centres undefined),outcome,[2],inactive
same,outcome,[3],inactive
same,outcome,[8],inactive
same,outcome,[4],inactive
same,outcome,[7],inactive
O=C(O)c1c(Cl)ccc2cc(Cl)cnc12,outcome,[2],inactive
same,outcome,[9],inactive
same,outcome,[3],inactive
same,outcome,[8],inactive
same,outcome,[4],inactive
same,outcome,[7],inactive
CC1(C)CCC(=Cc2ccc(Cl)cc2)C1(O)Cn1cncn1 (centres undefined),outcome,[2],inactive
same,AC50,[9],0.00693 µM (active)
same,outcome,[3],inactive
same,outcome,[8],inactive
same,outcome,[4],inactive
same,outcome,[7],inactive
COP(=S)(OC)SCn1nnc2ccccc2c1=O,outcome,[2],inactive
same,AC50,[9],6.49 µM (active)
same,AC50,[5],6.68 µM (active)
same,AC50,[3],5.35 µM (active)
same,AC50,[6],53.8 µM (active)
same,outcome,[4],inactive
same,outcome,[7],inactive
CC1(C)CON(Cc2ccccc2Cl)C1=O,outcome,[2],inactive
same,outcome,[9],inactive
same,outcome,[3],inactive
same,outcome,[4],inactive
same,outcome,[7],inactive
COC(=O)c1c(C(F)F)nc(C(F)(F)F)c(C2=NCCS2)c1CC(C)C,outcome,[2],inactive
same,AC50,[9],1.91 µM (active)
same,AC50,[3],0.665 µM (active)
same,outcome,[7],inactive
CCOP(=O)(OCC)Oc1nc(Cl)c(Cl)cc1Cl,outcome,[2],inactive
same,AC50,[5],29 µM (active)
same,AC50,[3],5.84 µM (active)
same,outcome,[8],inactive
same,AC50,[6],81.5 µM (active)
same,outcome,[4],inactive
same,outcome,[7],inactive
